Assay outcomes: PubChem BioAssay, National Center for Advancing Translational Sciences (NCATS)
In the library only some 19% were active in any assay of this set; here they are far more common.
IL-1B inflam inh: inflammasome signaling inhibition, IL-1 beta readout. THP-1 LPS/ATP IL-1B secretion, AlphaLISA, 16 h; hits give low values. activity change, % at 57.5 µM. actives 4.7% (n = 360,000); in the data active = activity change below about -50%; inconclusive = mostly about -30% to -49%; also: % is scaled to controls: 0 for no effect and ±100 for the full control effect
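THP-1 cells pretreated 1 hr with compounds (up to 57.5 uM final), then stimulated with LPS (250 ng/mL final) plus ATP (1.25 mM final); secreted IL-1B measured by AlphaLISA after 16 hr, decreased signal indicating inhibition.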
DT40 TDP1 no CPT: qHTS for Inhibitors of human tyrosyl-DNA phosphodiesterase 1 (TDP1): qHTS in cells in absence of CPT | DT40 Tdp1-/- hTDP1 cells, no CPT, ATP luminescence, 48 h | Potency, µM (top dose mostly 46.2 µM), for the others: at the highest dose activity change, negative = growth inhibition, actives largely listed as inhibitors | actives 15% (n = 420,000); also: potency is read from the fitted curve at half-maximal effect; % is scaled to controls: 0 for no effect and ±100 for the full control effect; nearly all actives have a fitted effect of over 55% in size
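Growth kinetics read by CellTiter-Glo luminescence after ≥48 hr at 37 °C. Cells: DT40 Tdp1-/- stably carrying human TDP1, 400 per well, compound exposure in the absence of CPT (DMSO vehicle).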
TDP1 inh: TDP1 (human) enzyme inhibition; recombinant TDP1, AlphaScreen DNA substrate cleavage; Potency, µM (top dose mostly 130 µM), for inactives: at the highest dose activity change, negative = inhibition, usual class: inhibitors; actives 0.28% (n = 350,000); AID 485290; also: potency is read from the fitted curve at half-maximal effect; % is scaled to controls: 0 for no effect and ±100 for the full control effect; nearly all actives have a fitted effect of over 40% in size
Target sequence (Q9NUW8 whole entry, looked up): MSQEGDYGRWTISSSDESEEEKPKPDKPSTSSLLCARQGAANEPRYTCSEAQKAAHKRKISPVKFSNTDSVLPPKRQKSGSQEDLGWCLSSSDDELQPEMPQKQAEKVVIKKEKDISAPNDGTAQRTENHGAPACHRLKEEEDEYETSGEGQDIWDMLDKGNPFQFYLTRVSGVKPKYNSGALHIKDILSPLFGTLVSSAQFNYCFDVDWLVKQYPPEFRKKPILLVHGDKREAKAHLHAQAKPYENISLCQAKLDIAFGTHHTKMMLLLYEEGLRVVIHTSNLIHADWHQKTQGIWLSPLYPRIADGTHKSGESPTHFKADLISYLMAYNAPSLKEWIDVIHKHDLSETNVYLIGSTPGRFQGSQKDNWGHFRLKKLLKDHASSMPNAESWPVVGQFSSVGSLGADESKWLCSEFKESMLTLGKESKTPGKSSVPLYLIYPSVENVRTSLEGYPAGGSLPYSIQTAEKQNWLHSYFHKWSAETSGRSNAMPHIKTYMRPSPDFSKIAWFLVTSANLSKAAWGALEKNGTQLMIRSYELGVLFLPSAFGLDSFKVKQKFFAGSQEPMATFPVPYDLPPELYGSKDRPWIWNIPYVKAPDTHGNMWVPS
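Signal: AlphaScreen proximity between streptavidin donor and anti-FITC acceptor beads on intact substrate. Reaction: Tdp1 1 nM, substrate 15 nM final, 5 min RT after 15 min compound preincubation.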
TDP1 cell CPT: growth inhibition of DT40 Tdp1-/-;hTDP1 cells with camptothecin (screen for TDP1 inhibitors) | chicken DT40 Tdp1-/-;hTDP1 cells + 20 nM CPT, ATP luminescence, 48 h | Potency, µM (series often up to 46.2 µM), for the others: at the top dose activity change, negative = growth inhibition, hits mostly inhibitors | actives 12% (n = 420,000) | AID 686979; also: potency is read from the fitted curve at half-maximal effect; % is scaled to controls: 0 for no effect and ±100 for the full control effect; nearly all actives have a fitted effect of over 55% in size
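Chicken DT40 Tdp1-/- cells stably complemented with human TDP1 were seeded at 400 cells/well in medium containing 20 nM camptothecin, exposed to pin-transferred compounds, and grown at 37 °C for at least 48 hr. Viability was read as ATP luminescence.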
TGFb SMAD3 inh: blocks TGF-b signaling | Potency, µM (series often up to 46.1 µM), for inactives: top-dose activity, negative = inhibition, most hits filed as inhibitors | actives 1.2% (n = 410,000) | AID 588855 | HepG2 CAGA-GFP TGF-b/SMAD3 reporter, GFP fluorescence, 18 h; TGF-beta stimulated, 500 pg/mL final; also: potency is read from the fitted curve at half-maximal effect; % is scaled to controls: 0 for no effect and ±100 for the full control effect; nearly all actives have a fitted effect of over 65% in size
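TGF-beta reporter screen: HEPG2 CAGA-GFP, 1% FBS, 500 pg/mL TGF-beta final, 18 h; per-cell GFP summed per well; curves fitted and categorized by class.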
HepG2 viability: counter-screen for TGF-b inhibitors: cytotoxicity in HepG2 cells; Potency, µM (top dose mostly 46.1 µM), inactives show at the highest dose activity change, negative = cytotoxicity, actives largely listed as cytotoxic; HepG2 CAGA-GFP viability, ATP luminescence, 18 h; actives 0.76% (n = 410,000); AID 588856; also: potency is read from the fitted curve at half-maximal effect
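HepG2 CAGA-GFP cells (1000/well, DMEM with 1% FBS) received compound, then TGF-beta at 500 pg/mL final, and were incubated 18 hours at 37 degrees C. Viability was read by CellTiter-Glo luminescence. Media-only wells were set as complete cell-killing and DMSO as no toxicity.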
Active calls of the source: *; ? = inconclusive; nt = no result shown; [ ] = remark or other dose. Unless noted, calls follow the shape of the dose curve; as a rule, active = well fitted curve in the direction sought with a large enough effect; inconclusive = small, poorly fitted or top-dose-only effect, or another doubt; inactive = no such curve, though single readings can be large; an effect the other way counts as inactive or inconclusive.

SMILES	IL-1B inflam inh	DT40 TDP1 no CPT	TDP1 inh	TDP1 cell CPT	TGFb SMAD3 inh	HepG2 viability
CN(C)c1ccc(C=NNC(=O)c2cccc3ccccc23)c(Cl)c1	35	4.1µM*	nt	5.2µM*	?	-5%
CC(C(=O)NC(C)(C)C)n1c(-c2ccc3c(c2)OCO3)nc2ccccc21 (configuration not stated)	27	-27%	nt	?	nt	nt
Cc1ncc2c(c1CNS(=O)(=O)N(C)C)CCN(C(=O)/C=C/c1ccccc1F)C2	nt	-13%	nt	13%[9.04 µM]	nt	nt
CC(C)[N+](C)(C)CC(O)COc1cccc2ccccc12 (configuration not stated)	nt	-22%	-2%	9%	nt	nt
NC(=O)c1oc2ccccc2c1NC(=O)c1nc2ccccc2s1	13	-18%	79µM*	-12%	2%	3%
COc1ccc(N2CCN(Cc3nc4c(c(=O)n(C)c(=O)n4C)n3Cc3ccccc3C)CC2)cc1	10	16µM*	nt	18µM*	-2%	-8%
Cn1c(SCC(=O)Nc2cccc(F)c2)nc2c(c1=O)SCC2	8	18µM*	0%	15µM*	-1%	-1%
OC(CNCc1ccccc1F)COc1cccc2ccccc12 (configuration not stated)	-70*	?	4%	?	?	-181%
Cc1ccc(CCNC(=O)c2ccc3c(c2)N(Cc2ccccc2)C(=O)c2ccccc2S3=O)cc1 (configuration not stated)	nt	15µM*	8%	16µM*	6%	-35%
CCN(CC)c1ccc(/C=C/C2=C3C=CC=CC3NC=C2)cc1 (configuration not stated)	nt	14µM*	nt	?	82%	-26%
Cc1ccc(Nc2nccc(N(C)c3ccc4c(C)n(C)nc4c3)n2)cc1S(N)(=O)=O	nt	13µM*	nt	11µM*	nt	nt
Cc1nc2ccc(S(=O)(=O)N(C)CC(=O)Nc3ccc(C(C)C)cc3)cc2s1	nt	?	0%	?	nt	-5%
COc1ccc(N2CCN(Cc3nc4c(c(=O)n(C)c(=O)n4C)n3CC(C)=O)CC2)cc1	19	23µM*	3%	13µM*	-3%	-22%
Cc1oc(-c2ccc(Cl)cc2)nc1CS(=O)CC(=O)NCCN1CCCCCC1 (configuration not stated)	-25	?	4%	-25%	?	-51%
O=C1NC(c2ccccc2)Nc2c1sc(=S)n2-c1ccccc1 (configuration not stated)	15	6.5µM*	-3%	-12%	-16%	-23%
CCOc1ccc(-n2c(SCC(=O)Nc3ccccc3CC)nc3n[nH]c(C)c3c2=N)cc1	nt	nt	8%	nt	nt	nt
COc1cccc(C(=O)C(=O)N2CCN(C(=O)OCc3ccccc3)CC2)c1	-12	?	nt	?	nt	nt
OCc1cn(-c2ccccc2)nc1-c1cc2ccccc2o1	-16	-3%	5%	?	?	-24%
Cc1nn(Cc2ccc([N+](=O)[O-])cc2)c(=O)n1-c1c(F)cccc1F	17	-21%	0%	-12%	-2%	-12%
COc1cccc(/C=N/NC(=O)C[n+]2ccccc2)c1O	9	-10%	8%	-3%	0%	-22%
COc1ccc(CNC(=O)c2cc3c(C)nc4ccccc4c3o2)c(OC)c1	45	13µM*	-1%	16µM*	-26%	-28%
CNCc1c(OCc2ccccc2)ccc2ccccc12	-86*	?	4%	?	-27%	-44%
C#CCCCO/N=C1/C[C@@H](O)[C@@H](O)[C@@H]2[C@@H]3C(=O)N(CC)C(=O)[C@H]3CC[C@H]12	nt	nt	10%[21 µM]	nt	nt	nt
Cc1ccn2c(Nc3ccc(F)cc3)c(-c3ccccn3)nc2c1	nt	13µM*	9%[12.3 µM]	10µM*	85%	69%
COc1ccc(NC(=O)Cn2nnc(C(=O)NCc3ccccc3Cl)c2N)cc1Cl	nt	3%	-8%	9%	-1%	-9%
SMILES	IL-1B inflam inh	DT40 TDP1 no CPT	TDP1 inh	TDP1 cell CPT	TGFb SMAD3 inh	HepG2 viability
O=C(Cn1c(=O)oc2ccccc21)N1CCN(S(=O)(=O)c2ccccc2)CC1	31	29%	-1%	-2%	-1%	3%
Cc1nn2c(=O)cc(COC(=O)c3cccc(NC(=O)c4ccc(C(C)(C)C)cc4)c3)nc2s1	nt	0%	6%	4%	5%	0%
CCn1cc(S(=O)(=O)c2cccc(Cl)c2)c(=O)c2cc(F)c(N3CCN(C)CC3)cc21	nt	?	1%	?	-29%	-45%
Cn1c(=O)c2c(nc(OCCc3ccccc3)n2C)n(C)c1=O	12	-30%	0%	?	-1%	4%
COc1ccc(Cn2c(C(=O)O)c(CNCCc3cccs3)c3ccc(C)cc32)cc1	nt	23µM*	3%	?	-27%	-32%
CSCCC(c1nc2ccccc2[nH]1)n1c(-c2cc(C(F)(F)F)cc(C(F)(F)F)c2)nc2ccccc21 (configuration not stated)	-21	16µM*	nt	?	nt	nt
O=C(Nc1ccccc1N1CCOCC1)c1ccc2ccccc2n1	-2	16µM*	9%	?	2%	-13%
Cc1nnc(N/N=C/c2ccccc2F)n1N	0	15%	nt	-14%	0%	1%
O=S1(=O)CC(N2CCN(CC3CC3)CC2)CN1CCc1ccccc1 (configuration not stated)	14	?	nt	-20%	-15%	-9%
O=C(N/N=C/c1ccc2ncccc2c1)c1cc(-c2cccs2)nc2ccccc12	30	3.3µM*	nt	2.9µM*	18%	34%
Cc1cc(C)cc(OCC(=O)NNC(=S)NC(=O)C2CC2)c1	83	13µM*	6%	18µM*	-21%	-12%
O=C(COc1ccc(Br)cc1)NNC(=O)c1ccc(-n2cncn2)c([N+](=O)[O-])c1	5	16µM*	-2%	?	-10%	-25%
CC(C)(C)NS(=O)(=O)c1ccc(CCC(=O)Nc2cc(Cl)ccc2Oc2ccccc2)cc1	-63*	?	4%	?	?	1%
Cc1nn(CC(=O)OCC(=O)c2ccccc2)c(C)c1[N+](=O)[O-]	14	-2%	0%	-20%	6%	4%
Cc1ccc(Cl)cc1NC(=O)c1nnn(Cc2ccccc2)c1N	nt	?	3%	?	2%	-22%
CCOC1(/N=C(\C)NS(=O)(=O)c2ccc(Cl)cc2)C(C)=CC(=O)C=C1C	5	?	-1%	?	1%	8%
COc1ccc(N2CCN(C(=O)c3cc(-c4cc(OC)ccc4OC)nc4ccccc34)CC2)cc1	16	23µM*	10%	23µM*	1%	7%
